Data on 29 compounds can be found in PubChem BioAssay (Tox21).

Unmarked numbers belong to inactive results. Inconclusive results are not listed. A call without a number means that no potency is given here. Activity calls are given as the source filed them. Unless noted, calls come from the whole dose curve; as a rule, active = well fitted cell-killing curve with a large enough effect in the repeat runs; inconclusive = weak or mixed curves; inactive = flat fitted curve, though single readings scatter.

The first test is described as follows: qHTS assay to identify small molecule agonists of the estrogen related receptor (ERR) signaling pathway from Tox21 library (AID 1224849; calls by dose curve; note: nearly all actives have a fitted effect of over 15% in size). The settings on record: ERR reporter cell line, ONE-Glo luciferase, 18 h; at 92.4 µM (top of the series) unless noted. In short, it runs like this:
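Quantitative HTS in agonist format: NTP ERR cell line, compounds transferred in DMSO after 6 h plating, 18 h incubation at 37 C, ONE-Glo luminescence endpoint.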
With `Oc1cccc2c(O)cccc12`, the activity change, positive = activation was -6.39%.
The same measure, in the same setting: next, `C=CCc1cc(S(=O)(=O)c2ccc(O)c(CC=C)c2)ccc1O`: -45.3%; `N#Cc1nc(Cl)c(Cl)c(Cl)c1Cl`: -76.2%.
Still for that read-out and setting: next, `CC(Cc1ccc(O)c(O)c1)C(C)Cc1ccc(O)c(O)c1` (stereo not given): -42.5%; `CN1CC[C@H](c2c(O)cc(O)c3c(=O)cc(-c4ccccc4Cl)oc23)[C@H](O)C1`: 28.6% [at 42.5 µM]; `CCCCCCCCCCCCN1CCCC1=O`: -16.7%.
Take `CC(=O)Nc1ccc(N=Nc2cc(C)ccc2O)cc1`: the activity change, positive = activation is 169% (active).
Consider `c1ccc(-c2ccc(C(c3ccccc3)n3ccnc3)cc2)cc1` (stereo not given), for which the activity change, positive = activation was -54.4% [at 42.5 µM].

The next test in a line: qHTS RealTime-Glo MT Cell Viability Assay in HepG2 cells - 24 hour (AID 1224867). Note: nearly all actives have a fitted effect of over 50% in size. Note: potency is the fitted concentration of half-maximal effect. The settings on record: RealTime-Glo luminescence; series mostly up to 76.8 µM. In short, it runs like this:
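qHTS, HepG2, 600 cells/well, RealTime-Glo (NanoLuc + prosubstrate) added with cells; 5 h preincubation; DMSO compound addition; 37 C; luminescence at 0/8/16/24/32/40 h.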
For the compound `CN1CCN(CCCN2c3ccccc3Sc3ccc(C(F)(F)F)cc32)CC1`, the Potency was 23.9 µM (active).
On the same count and under the same terms, to `Oc1cccc2c(O)cccc12` belongs “inactive”; to `CCCC(=O)c1cc(O)c(O)cc1O`, “inactive”.
Still for that read-out and setting: next, `CC(C=O)c1ccccc1` (stereo not given): “inactive”; `O=C(N[C@H](CO)[C@H](O)c1ccc([N+](=O)[O-])cc1)C(Cl)Cl`: “inactive”; `N#Cc1nc(Cl)c(Cl)c(Cl)c1Cl`: 24.5 µM (active).
In the case of `c1ccc(-c2ccccc2-c2ccccc2)cc1`, the Potency result was “inactive”.
Take `Nc1cccnc1N`: the Potency entry was “inactive”.
Still for that read-out and setting: next, `COc1cc([C@@H]2c3cc4c(cc3[C@@H](O[C@@H]3O[C@@H]5CO[C@@H](C)O[C@H]5[C@H](O)[C@H]3O)[C@H]3COC(=O)[C@H]23)OCO4)cc(OC)c1O`: “inactive”; `CC(Cc1ccc(O)c(O)c1)C(C)Cc1ccc(O)c(O)c1` (stereo not given): 43.6 µM (active).
Take `CCN(CCC#N)c1ccc(N=Nc2ccc([N+](=O)[O-])cc2)cc1`: the Potency entry is “inactive”.
With `CN1CCN(CCCN2c3ccccc3Sc3ccc(Cl)cc32)CC1`, the Potency was 21.3 µM (active).
Same read-out and setting: to `C1=CCCC1` belongs “inactive”; to `Nc1ccc(Oc2cccc(Oc3ccc(N)cc3)c2)cc1`, “inactive”; to `Cc1ccc(C2OC[C@@H]3OC(c4ccc(C)cc4)O[C@H]([C@H](O)CO)[C@@H]3O2)cc1` (stereo not given in full), “inactive”.
Still for that read-out and setting: next, `CN1CC[C@H](c2c(O)cc(O)c3c(=O)cc(-c4ccccc4Cl)oc23)[C@H](O)C1`: “inactive”; `CSc1nnc(C(C)(C)C)c(=O)[nH]1`: “inactive”.
Still for that read-out and setting: next, `CCN(CC)c1ccc2c(c1)Oc1cc(N(CC)CC)ccc1C21OC(=O)c2ccccc21`: “inactive”.
Take `NCc1cccc(C2CCN(C(=O)c3ccc(C#Cc4ccccc4F)o3)CC2)c1`: the Potency is 54.9 µM (active).
Still for that read-out and setting: to `O=C1c2ccccc2C(=O)c2c(Cl)cccc21` belongs “inactive”; to `Cc1ccc(Cl)c(N)c1Cl`, “inactive”.
Still for that read-out and setting: next, `CC1=C(/C=C/C(C)=C/C=C/C(C)=C\C(=O)O)C(C)(C)CCC1`: “inactive”; `CC(C)c1ccc2sc3ccccc3c(=O)c2c1`: “inactive”.
Same read-out and setting: to `CC/C=C\C/C=C\C/C=C\CCCCCCCC(=O)OC` belongs “inactive”; to `CC(=O)Nc1ccc(N=Nc2cc(C)ccc2O)cc1`, “inactive”.
On to `c1ccc(-c2ccc(C(c3ccccc3)n3ccnc3)cc2)cc1` (stereo not given), for which the Potency entry is “inactive”.
The same measure, in the same setting: to `C=CC(=O)OCC(Br)CBr` (stereo not given) belongs “inactive”.
